# Compound activity from PubChem.
# CYP2C9 inh: inhibitors of human CYP2C9 | inhibition, % at 5 µM | CYP2C9 Supersomes, luciferin-H conversion, luminescence | P11712 | actives 20% (n = 96,000);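 active = blocking of liver enzyme CYP2C9 beyond about 50% at 5 µM, limit read from the data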
# CYP2C9 activ: CYP2C9 (human) activation; recombinant CYP2C9, luciferin-H conversion, luminescence; hits give high values; factor 1 = untreated enzyme, 0 = blocked; activation factor at 5 µM; actives 1.4% (n = 96,000);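 active = activation factor of 2 or more for CYP2C9 at a 5 µM dose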;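 also: 0 = sulfaphenazole-blocked wells and 1 = vehicle-only wells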
# CYP2C19 inhib: blocks human cytochrome P450 2C19; P33261; actives 21% (n = 96,000); CYP2C19 Supersomes, luciferin-H EGE luminescence, 30 min; AID 778; inhibition, % at 5 µM;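 active = CYP2C19 inhibition above a set limit at 5 µM in the primary screen, cut at about 50% in these data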;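 also: plate controls were negative control wells for no effect and 2.5 mM tranylcypromine positive control for full effect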
# CYP2C19 activ: activators of human cytochrome P450 2C19; P33261; 96,000 tested, under 10 active; AID 1025; activation factor at 5 µM; recombinant CYP2C19, luciferin-H EGE luminescence; hits give high values; 0 = fully inhibited enzyme, 1 = untreated enzyme;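 active = activation factor of at least 2 at 5 µM in the primary screen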;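 also: 0 = wells with 2.5 mM tranylcypromine and 1 = vehicle-only wells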
# Cav32 inh: inhibitors of human Cav3.2 T-type calcium channel; O95180; Cav3.2-expressing cells, Fluo-4 calcium fluorescence FDSS; hits give low values; B-score at 10 µM; actives 4% (n = 100,000); AID 449739;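 active = single-dose well whose peak fluorescence ratio is a statistical outlier from its plate by either plate-standardised score or position-corrected B-score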
# * = called active by the depositor; . = no result given. Shown are actives, neighbours in structure and some others; about 27% of the full set was active somewhere.
SMILES,CYP2C9 inh,CYP2C9 activ,CYP2C19 inhib,CYP2C19 activ,Cav32 inh
Cc1csc(NC(=O)CSc2nnc(Cn3c(=O)sc4ccccc43)n2-c2ccccc2)n1,60.7*,0.4,-12.0,1.1,0.57
Cc1coc(NC(=O)CSc2nc(-c3ccncc3)cc(C(F)(F)F)c2C#N)n1,35.3,0.6,19.7,0.8,0.316
Cc1cc2ncn(/N=C/c3cc(Br)ccc3O)c2cc1C,61.1*,0.4,31.4,0.7,0.473
COc1ccccc1CCNC(=O)c1ccoc1C,32.7,0.7,82.7*,0.2,0.00767
O=S(=O)(Nc1cccc2c1ccc1cccn12)c1cccs1,58.9*,0.4,30.3,0.7,-2.72
CCOC(=O)Cn1c(=O)oc2cc(S(=O)(=O)N(CCN(C)C)Cc3ccccc3)ccc21,8.6,0.9,-4.3,1,2.87
Cc1cc(O)c(-c2n[nH]c3c2C(c2cccc(O)c2)N(Cc2cccnc2)C3=O)cc1Cl (stereo not given),67.2*,0.3,24.7,0.8,1.33
COc1ccc(/C=C2\SC(=S)N(NC(=O)c3csc4c3CCCC4)C2=O)cc1,-3.1,1,11.6,0.9,-1.47
O=C(CCn1c(=O)[nH]c2ccccc2c1=O)N1CCN(c2ccc(Cl)cc2)CC1,15.4,0.8,12.8,0.9,-0.663
O=C(c1cccnc1)N1CCc2ccccc2C1,-7.9,1.1,24.8,0.8,0.895
CCOC(=O)C1CCN(c2nc3ccccc3nc2C(C#N)C(=O)OC(C)COC)CC1 (stereo not given),63.3*,0.4,61.4*,0.4,-4.38*
COC(=O)c1ccc(CSc2nc(-c3ccco3)cc(C(F)(F)F)n2)o1,74.8*,0.3,34.2,0.7,-0.445
CC(C)CNC(=O)c1cccc(NC(=O)C2CCCO2)c1 (stereo not given),14.1,0.9,2.2,1,-0.296
COc1cc(OC)cc(C(=O)NC(=S)Nc2ccc3c4c(cccc24)CC3)c1,6.0,0.9,-9.9,1.1,-0.0346
CCn1c(SCC(=O)Nc2ccc(S(N)(=O)=O)cc2)nnc1-c1cccc(OC)c1,24.4,0.8,2.3,1,0.685
Cc1cccc(COCC(CC(C)C)N2CCN(C(=O)c3ccc(C(C)(C)C)cc3)CCC2=O)c1 (stereo not given),.,.,.,.,-3.4
CC(C)CC(=O)N1CCN(S(=O)(=O)c2ccc(F)cc2)CC1,18.8,0.8,25.4,0.7,-0.289
COc1ccc(Cc2nnc(NC(=O)c3c(-c4ccccc4)noc3C)s2)cc1OC,53.7*,0.5,8.7,0.9,.
COCCCNC(=O)Cn1cc2c(n1)CCC(C)C2 (stereo not given),-23.3,1.2,-3.2,1,0.106
O=C(COc1ccc2ccccc2c1)Nc1ccc(Cc2ccncc2)cc1,94.8*,0.1,89.8*,0.1,-1.68
Cn1cccc1Cc1nnc(SCC(=O)Nc2ccccc2)n1-c1ccc(F)cc1,34.1,0.7,33.5,0.7,-7.74*
CCc1ccc2c(c1)/C(=C/C(=O)c1cccs1)C(=O)N2,20.3,0.8,8.4,0.9,1.44
CN1CCN(c2ccccc2NC(=O)C(Cc2ccccc2)n2cccc2)CC1 (stereo not given),.,.,.,.,-0.317
COc1ccc(CCNC(=O)CSc2nc(C)nc3c2c(=O)n(C)c(=O)n3C)cc1OC,-10.6,1.1,-12.0,1.1,0.433
CCOC(=O)C1=CN(c2cccc(F)c2)C=C(C(=O)OCC)C1c1cc(OC)c(O)c([N+](=O)[O-])c1,57.1*,0.4,-16.3,1.2,-0.33
SMILES,CYP2C9 inh,CYP2C9 activ,CYP2C19 inhib,CYP2C19 activ,Cav32 inh
COc1cc(NC(=O)c2cccc3c2C(=O)N(Cc2cccnc2)C3)cc(OC)c1OC,68.7*,0.3,48.2,0.5,1.18
CCc1cc(C(=O)NNC(=S)Nc2ccccc2C)cs1,.,.,.,.,-0.645
Cc1ccc2[nH]c3c(c2c1)CN(C(=O)CN1c2ccc(F)cc2CCC1C)CC3 (stereo not given),46.3,0.5,28.8,0.7,-0.267
COc1cccc(CC2CC(=O)N(CCc3ccc4c(c3)OCO4)C2=O)c1 (stereo not given),46.7,0.5,96.4*,0,-2.85
NC(=O)[C@@H]1CCCNc2c(I)cc([N+](=O)[O-])cc2C(=O)N[C@@H](Cc2ccccc2)C(=O)N[C@@H](Cc2cnc[nH]2)C(=O)N1,.,.,.,.,0.442
N#Cc1cn(CC(=O)N2CCc3ccccc3C2)c2ccccc12,.,.,.,.,-0.796
NC(=O)c1ccccc1N,.,.,.,.,0.719
Cc1ccc(Cl)cc1N1CCN(C(c2cccnc2)c2nnnn2C2CCCCC2)CC1 (stereo not given),93.1*,0.1,98.4*,0,-4.99*
Cc1cc(C)c(S(=O)(=O)N2CCCCC2)cc1N(C)S(=O)(=O)c1ccc(Cl)cc1,70.7*,0.3,37.6,0.6,-4.04
CC(C)OC(=O)CSc1nc(N)c(C#N)c(-c2cccs2)c1C#N,3.0,1,23.1,0.8,0.849
CN(C)CCCNC(=O)CCC1CCCCC1,-16.8,1.2,-13.5,1.1,0.953
CCN(CC)c1nc2n(c(=S)n1)CCS2,4.2,1,5.6,0.9,0.506
CCCSc1nc(N)c2c3c(sc2n1)CN(C)CC3,26.1,0.7,81.9*,0.2,.
Fc1ccc(CN(Cc2ccccc2)C(c2cccs2)c2nnnn2C2CCCCC2)cc1 (stereo not given),22.6,0.8,-6.4,1.1,0.0759
NS(=O)(=O)c1ccc(NC(=O)COC(=O)CCNC(=O)NC23CC4CC(CC(C4)C2)C3)cc1,64.8*,0.4,29.6,0.7,-0.163
O=C(CSc1nnc(NC(=O)CN2CCOCC2)s1)Nc1ccccc1,14.1,0.9,5.7,0.9,-0.782
Cc1cc(=O)oc2cc(OC(C)C(=O)Nc3nccs3)ccc12 (stereo not given),79.8*,0.2,81.0*,0.2,0.537
CCOc1ccccc1OCCOc1ccc(F)cc1,-9.4,1.1,56.7*,0.4,-1.6
COCCNC(=O)c1onc(CSc2ccccc2)c1C(=O)O,34.5,0.7,24.9,0.8,0.791
CCOC(=O)COc1ccc(S(=O)(=O)Nc2ccc(C)cc2)cc1,59.1*,0.4,19.8,0.8,-0.945
COc1ccccc1OCc1nnc(SCC(=O)N2CCCCC2)n1-c1ccccc1,6.8,0.9,70.9*,0.3,1.19
CNS(=O)(=O)c1cccc2cccnc12,-42.4,1.4,2.2,1,0.296
CCOC(=O)C1=C(C)N(c2ccc(C)cc2)C(=O)/C1=C\c1cccs1,6.9,0.9,-10.1,1.1,-0.00966
CCOC(=O)c1sc(NC(=O)/C=C/c2cnn(CC)c2C)c(C(=O)OCC)c1C,31.2,0.7,9.3,0.9,0.073
C=CCn1c(SCC(O)Cn2c3ccccc3c3ccccc32)nnc1-c1ccco1 (stereo not given),90.1*,0.1,97.7*,0,-2.78
COC(=O)c1cn(CCOc2ccc(C)cc2)c2ccccc12,70.4*,0.3,68.7*,0.3,.
COc1ccc(C)cc1S(=O)(=O)N(C)CC(=O)Nc1ccc2c(c1)OCO2,85.9*,0.1,58.0*,0.4,1.01
Cc1ccc(-c2nnc(CSc3nc(C(C)C)nc4sc(C)c(C)c34)o2)cc1,.,.,.,.,-0.0396
